In PubChem BioAssay (NCATS):
Inconclusive results are not listed. Activity calls are given as the source filed them. Unless noted, the call rests on the fitted dose curve; in most records, active means well fitted curve in the direction sought with a large enough effect; inconclusive means small, poorly fitted or top-dose-only effect, or another doubt; inactive means no such curve, though single readings can be large; an effect the other way counts as inactive or inconclusive.

How the values were obtained:
UISO = experiment: qHTS assay to identify novel small-molecules to repurpose for Merkel cell carcinoma treatment (AID 1296009); settings: MCC and control cell lines, CellTiter-Glo viability, 72 h; series mostly up to 46 µM; further: nearly all actives have a fitted effect of over 60% in size; further: potency means the concentration at half of the fitted maximal effect
Method in brief: (§1)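 After compound transfer in DMSO, plates were kept 72 hr at 37 degree celsius. Luminescent ATP signal from CellTiter-Glo served as viability measure, normalized against DMSO and no-cell controls.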

WaGa = experiment: as above; settings: MCC and control cell lines, CellTiter-Glo viability, 72 h; series mostly up to 46 µM
Method in brief: as §1

C33A = experiment: Primary qHTS to identify gynecologic anti-cancer compounds using libraries of approved drugs and bioactive compounds (AID 1345084); settings: Gynecologic cancer cell panel viability, ATPlite luminescence, 48 h; series mostly up to 57.5 µM; further: nearly all actives have a fitted effect of over 55% in size; further: potency means the concentration at half of the fitted maximal effect
Method in brief: (§2)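 Cells, 1,000 per well, were allowed to settle for 16 h at 37 C before compound addition. Five concentrations were tested for 48 h, and viability was read by ATPlite luminescence after 15 min at room temperature.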

CASKI = experiment: as above; settings: Gynecologic cancer cell panel viability, ATPlite luminescence, 48 h; series mostly up to 57.5 µM
Method in brief: as §2

Es-2 = experiment: as above; settings: Gynecologic cancer cell panel viability, ATPlite luminescence, 48 h; series mostly up to 57.5 µM
Method in brief: as §2

HeLa = experiment: as above; settings: Gynecologic cancer cell panel viability, ATPlite luminescence, 48 h; series mostly up to 57.5 µM
Method in brief: as §2

Hek293T = experiment: as above; settings: Gynecologic cancer cell panel viability, ATPlite luminescence, 48 h, control line for the selectivity index; series mostly up to 57.5 µM
Method in brief: as §2

JEG-3 = experiment: as above; settings: Gynecologic cancer cell panel viability, ATPlite luminescence, 48 h; series mostly up to 57.5 µM
Method in brief: as §2

OV90 = experiment: as above; settings: Gynecologic cancer cell panel viability, ATPlite luminescence, 48 h; series mostly up to 57.5 µM
Method in brief: as §2

PA-1 = experiment: as above; settings: Gynecologic cancer cell panel viability, ATPlite luminescence, 48 h; series mostly up to 57.5 µM
Method in brief: as §2

SKOV3 = experiment: as above; settings: Gynecologic cancer cell panel viability, ATPlite luminescence, 48 h; series mostly up to 57.5 µM
Method in brief: as §2

Tov-21-G = experiment: as above; settings: Gynecologic cancer cell panel viability, ATPlite luminescence, 48 h; series mostly up to 57.5 µM
Method in brief: as §2

Tov112D = experiment: as above; settings: Gynecologic cancer cell panel viability, ATPlite luminescence, 48 h; series mostly up to 57.5 µM
Method in brief: as §2

[1] = Drug repurposing screens with cells derived from glioblastoma tumor samples (AID 1345199); settings: GBM patient neurospheres viability, ATP luminescence, 48 h; further: on the % scale 0 is the no-effect control and ±100 the full control effect; nearly all actives have a fitted effect of over 40% in size
Method in brief: (§3)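 Four patient lines of CD133+ GBM neurospheres were screened at several concentrations; hits were retested in those lines plus three slower-growing GBM lines, using 48-hour treatment and ATP-based viability.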

astro = experiment: as above; settings: viability, ATP luminescence, 48 h; series mostly up to 45.9 µM
Method in brief: as §3

[2] = target: Nuclear receptor subfamily 1 group I member 2 (Rattus norvegicus) (UniProt Q9R1A7); experiment: qHTS assay for small molecule activators of the rat pregnane X receptor (rPXR) signaling pathway (AID 651751; call rule not given here; further: 0% is about no effect); settings: rPXR reporter cells, luciferase (One-Glo), 24 h
[3] = qHTS assay for small molecule activators of the human pregnane X receptor (PXR) signaling pathway (AID 720659; call rule not given here; further: 0% is about no effect)
[4] = at 45.9 µM (top of the series), tumour line B
[5] = at 45.9 µM (top of the series), tumour line D
[6] = at 46.1 µM (top of the series), tumour line C

Nuclear receptor subfamily 1 group I member 2 (Rattus norvegicus), sequence (Q9R1A7 whole entry, looked up): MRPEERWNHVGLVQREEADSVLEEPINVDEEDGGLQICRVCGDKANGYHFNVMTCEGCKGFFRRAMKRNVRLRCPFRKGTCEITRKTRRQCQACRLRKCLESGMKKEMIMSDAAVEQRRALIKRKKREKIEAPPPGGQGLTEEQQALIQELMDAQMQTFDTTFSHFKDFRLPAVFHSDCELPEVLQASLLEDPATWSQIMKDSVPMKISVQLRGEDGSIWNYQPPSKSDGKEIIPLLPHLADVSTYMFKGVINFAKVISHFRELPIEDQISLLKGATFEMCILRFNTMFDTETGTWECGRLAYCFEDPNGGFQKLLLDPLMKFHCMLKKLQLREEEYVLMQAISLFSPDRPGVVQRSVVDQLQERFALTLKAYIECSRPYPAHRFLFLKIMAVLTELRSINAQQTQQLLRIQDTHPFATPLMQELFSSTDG

Brc1ccccc1-c1ccccc1
inactive: Potency (UISO) | Potency (WaGa) | Potency (C33A) | Potency (CASKI) | Potency (Es-2) | Potency (HeLa) | Potency (Hek293T) | Potency (JEG-3) | Potency (OV90) | Potency (PA-1) | Potency (SKOV3) | Potency (Tov-21-G) | Potency (Tov112D) | activity, negative = cell killing ([1]; at 91.6 µM (top of the series), tumour line A) -21.1% | activity, negative = cell killing ([1]; at 91.6 µM (top of the series), tumour line B) -9.1% | activity, negative = cell killing ([1]; at 91.6 µM (top of the series), tumour line D) -21.1% | activity, negative = cell killing ([1]; at 99.2 µM (top of the series), tumour line C) 6.63% | Potency (astro) | max response [2] 13.4% | outcome [3]

CCOC(=O)C(=O)c1csc(NC=O)n1
inactive: Potency (UISO) | Potency (WaGa) | Potency (C33A) | Potency (CASKI) | Potency (Es-2) | Potency (HeLa) | Potency (Hek293T) | Potency (JEG-3) | Potency (OV90) | Potency (PA-1) | Potency (SKOV3) | Potency (Tov-21-G) | Potency (Tov112D)

Cc1cc2nc3ccc(=[N+](C)C)cc-3sc2cc1N
active: Potency (UISO) 1.68 µM | Potency (WaGa) 0.668 µM | Potency (C33A) 3.98 µM | Potency (CASKI) 12.6 µM | Potency (Es-2) 14.1 µM | Potency (Hek293T) 14.1 µM | Potency (OV90) 22.4 µM | Potency (PA-1) 3.55 µM | Potency (SKOV3) 35.5 µM | Potency (Tov-21-G) 28.2 µM | Potency (Tov112D) 12.6 µM

Cc1onc(-c2c(Cl)cccc2Cl)c1C(=O)Cl
inactive: Potency (UISO) | Potency (WaGa) | Potency (C33A) | Potency (CASKI) | Potency (Es-2) | Potency (HeLa) | Potency (Hek293T) | Potency (JEG-3) | Potency (OV90) | Potency (PA-1) | Potency (SKOV3) | Potency (Tov-21-G) | Potency (Tov112D)

CC(=O)OCC(=O)[C@@]1(O)CCC2C3CCC4=CC(=O)CC[C@]4(C)C3[C@@H](O)C[C@@]21C (some centres undefined)
inactive: Potency (UISO) | Potency (WaGa) | Potency (C33A) | Potency (CASKI) | Potency (Es-2) | Potency (HeLa) | Potency (Hek293T) | Potency (JEG-3) | Potency (OV90) | Potency (PA-1) | Potency (SKOV3) | Potency (Tov-21-G) | Potency (Tov112D) | activity, negative = cell killing [1, 4] -6.98% | activity, negative = cell killing [1, 5] -11.4% | activity, negative = cell killing ([1]; at 46 µM (top of the series), tumour line A) -11.4% | activity, negative = cell killing [1, 6] 20.9% | Potency (astro)

CN(C)CCOC(c1ccccc1)c1ccc(Br)cc1 (centres undefined)
active: Potency (WaGa) 23.7 µM | Potency (OV90) 12.6 µM
inactive: Potency (UISO) | Potency (C33A) | Potency (CASKI) | Potency (Es-2) | Potency (HeLa) | Potency (Hek293T) | Potency (JEG-3) | Potency (PA-1) | Potency (Tov-21-G) | Potency (Tov112D)

O=C(CCC1CCN(Cc2ccccc2)CC1)c1ccc2c(c1)NCCCC2
inactive: Potency (UISO) | Potency (WaGa) | Potency (C33A) | Potency (CASKI) | Potency (Es-2) | Potency (HeLa) | Potency (Hek293T) | Potency (JEG-3) | Potency (Tov-21-G) | Potency (Tov112D)

CC(=O)O[C@@H]1C(=O)O[C@@H]2[C@H]1OC(=O)[C@@H]2OC(C)=O
inactive: Potency (UISO) | Potency (WaGa) | Potency (C33A) | Potency (CASKI) | Potency (Es-2) | Potency (HeLa) | Potency (Hek293T) | Potency (JEG-3) | Potency (OV90) | Potency (PA-1) | Potency (SKOV3) | Potency (Tov-21-G) | Potency (Tov112D) | activity, negative = cell killing [1, 4] -13.4% | activity, negative = cell killing [1, 5] 5.03% | activity, negative = cell killing [1, 6] -4% | Potency (astro)
